From PubChem BioAssay AID463173 (ICCB-Longwood Screening Facility, Harvard Medical School, 2010) come the findings set out here.

Out of some 52,000 compounds screened, about 4,300 (8.3%) were called active. No stated cut-off is given here; in the data, active means survival mostly below about 52% (no sharp cut-off); inactive means mostly above about 56%. This excerpt belongs to a sample that is enriched for actives.

This assay deals with DeltatarO mutant. The assay is described as follows: S. aureus survival, RN4220 and DeltatarO strains – OD600, teichoic acid synthesis inhibitors, primary screen (AID 463173). Conditions: S. aureus RN4220 wild type/DeltatarO growth, OD600, 18 h, stronger effect = lower value, screened at 18.75 µg/mL (by protocol).
In the case of `COCCCN1C(=O)c2[nH]nc(-c3ccccc3O)c2C1c1ccc(OC)cc1` (stereo unspecified), the survival was 53% (inactive).

`CCCN1CCN(CCCNC(=O)c2cc3c(=O)[nH]c4ccccc4c3s2)CC1`: the survival was 79% (inactive).

For the molecule `COCCNC(=O)Cn1c(=O)n(-c2ccc(C)c(C)c2)c(=O)c2c3c(sc21)CCCCC3`, the survival is 86% (inactive).

Consider `CC(C)Cn1c(=O)c2ccccc2n2c(CCC(=O)N3CCN(c4ccccc4F)CC3)nnc12`, for which the survival is 92% (inactive).

For `COc1cccc(CNC(=O)C2CCCN(S(=O)(=O)c3cn(C)cn3)C2)c1` (stereo unspecified), the survival was 75% (inactive).

Regarding `O=C(NC1CCCCC1)NC1CCN(Cc2nnnn2Cc2ccc3c(c2)OCO3)CC1`, the survival is 88% (inactive).

Consider `N#CCCn1cc(CO)c(-c2ccccc2)n1`, for which the survival is 95% (inactive).

With `O=C1CC(C(=O)NCc2ccccc2)N=C(N2CCCCC2)N1` (stereo unspecified), the survival is 97% (inactive).

Regarding `Cc1cc(C)n(-c2nc3ccccc3nc2Nc2cccc(C)c2C)n1`, the survival is 21% (active).

Turning to `COc1ccc(-c2noc(-c3ccc(N4CCCC4)c([N+](=O)[O-])c3)n2)cc1OC`, the survival is 59% (inactive).

As to `CCc1nn(CCCC(=O)NCc2ccccc2OC)c(=O)c2cc3occc3n12`, the survival is 84% (inactive).

For the molecule `Cc1ccc2nc(-c3ccc(NC(=O)COc4ccccc4)cc3)sc2c1`, the survival was 68% (inactive).

Take `Cc1ccc(NC(=O)c2nc(S(=O)(=O)Cc3cccc(C)c3)ncc2Cl)cc1`: the survival is -3% (active).

In the case of `Cc1ccc(Cl)cc1-n1c(=O)cc(N2CCN(c3ccccc3)CC2)[nH]c1=O`, the survival was 92% (inactive).

In the case of `CC1CCN(S(=O)(=O)c2ccc3c(ccc(=O)n3CC(=O)NCc3ccc(Cl)cc3)c2)CC1`, the survival is 75% (inactive).

For `COc1ccc(NC(=O)CSc2nc3ccncc3[nH]2)c(OC)c1`, the survival is 95% (inactive).

For the molecule `COc1ccc(CC(NC(C)=O)C(=O)NC2CCN(c3nc(OC)nc(OC)n3)CC2)cc1` (stereo unspecified), the survival is 88% (inactive).

For `O=C(NCc1cccc(Cl)c1)c1c2c(nc3ccccc13)C(=O)N(C1CCCCC1)C2`, the survival was 144% (inactive).

With `COc1ccc(C(=O)Nc2cccc(OCc3cc(=O)n4c5c(sc4n3)CCCC5)c2)cc1OC`, the survival was 53% (inactive).

Take `Cc1oc(-c2cccc(Cl)c2)nc1CS(=O)(=O)CC(=O)NCc1ccccc1Cl`: the survival is 49% (inactive).

As for `CCN(C(=O)CSc1nc2ccccc2n1CC(=O)Nc1ccc(F)cc1F)c1ccccc1`, the survival is 77% (inactive).

For the molecule `COc1ccccc1-c1noc(CCCC(=O)Nc2cc(C)ccc2C)n1`, the survival is 54% (inactive).

Regarding `COc1ccc(-n2c(-c3cccc(F)c3)nc3c(cnn3-c3ccc(C)cc3)c2=O)cc1`, the survival was 96% (inactive).

Take `O=c1[nH]c2ccc(S(=O)(=O)NC3CCCCC3)cc2[nH]1`: the survival was 62% (active).

With `O=C(CCn1c(=O)c2sccc2n(Cc2cccc(F)c2)c1=O)NCc1ccc2c(c1)OCO2`, the survival is 97% (inactive).

Take `Cc1ccc(-c2nn(CC(=O)Nc3cccc(C(F)(F)F)c3)c(=O)c3ccccc23)cc1`: the survival is 31% (active).

In the case of `Fc1cccc(NCc2ccccc2-c2nnc(-c3ccccc3Cl)o2)c1`, the survival was 110% (inactive).

Turning to `Cc1ccc(C)c(N2CCN(CCCNC(=O)Cn3ncc4c([nH]c5ccccc54)c3=O)CC2)c1`, the survival was 94% (inactive).

Consider `CCc1ccc(OCC(=O)NCc2nc(-c3cccc(C)c3)no2)c(Br)c1`, for which the survival was 94% (inactive).

Take `O=C(NCc1ccccc1F)C(=O)NCC(c1ccco1)S(=O)(=O)c1ccccc1` (stereo unspecified): the survival is -5% (active).

Regarding `COc1ccc(CCNC(=O)c2cc3c(=O)n4ccccc4nc3n2C)cc1`, the survival was 61% (inactive).

Take `CCCC1(C(=O)OC)NC(c2ccc(OC)c(OC)c2)C2C(=O)N(c3ccc4c(c3)OCO4)C(=O)C21` (stereo unspecified): the survival is 84% (inactive).

As for `COc1cccc(NC(=O)CCN2CCN(CCO)CC2)c1`, the survival was 158% (inactive).

For the molecule `Cc1cccc(Cc2c(C)nc3nc(SCc4ccccc4F)nn3c2C)c1`, the survival was 84% (inactive).

Take `Cc1cccc(C(=O)Nc2ccccc2OCc2cc(=O)n3cc(C)ccc3n2)c1`: the survival was 60% (inactive).

For `COc1ccc(CNC(=O)c2cccn2-c2nnc(N3CCCCC3)s2)c(OC)c1`, the survival was 0% (active).

As to `Cc1cccc2cc(CN(C(=O)c3ccco3)C3CCCC3)c(=O)[nH]c12`, the survival is 51% (inactive).

`CCOC(=O)N1CCN(Cc2nc3cc(NC(=O)C(C)C)ccc3n2C(C)C)CC1`: the survival was 68% (inactive).

As to `Cc1ccc(Cl)cc1NC(=O)Cn1c(=O)n(Cc2ccccc2)c(=O)c2oc3ccccc3c21`, the survival was 81% (inactive).

With `COc1ccccc1-c1cc(C(=O)N2CCN(c3ccccc3)CC2)no1`, the survival was -15% (active).

Regarding `O=C1Nc2ccccc2Oc2cc(Oc3ccccc3)ccc21`, the survival is 33% (active).

As to `COc1ccc(-c2cc(C)no2)cc1S(=O)(=O)N1CCc2ccccc21`, the survival was 67% (inactive).

As to `CCCCN1CC(c2nc3ccccc3n2CCCCOc2ccc(C)cc2C)CC1=O` (stereo unspecified), the survival is 13% (active).

Take `CC(C)c1ccc(NS(=O)(=O)c2ccc3[nH]cc(C(=O)NC4CCCC4)c(=O)c3c2)cc1`: the survival is 4% (active).

As for `CSc1cccc(NS(=O)(=O)c2ccc3[nH]cc(C(=O)N4CCCCCC4)c(=O)c3c2)c1`, the survival is 82% (inactive).

As to `CCc1ccc(NCc2cc3ccc(OC)cc3n(CC(=O)Nc3ccccc3OC)c2=O)cc1`, the survival was 79% (inactive).

On to `CCOc1ccccc1NC(=O)CN1C(=O)C(=O)c2ccccc21`, for which the survival was 94% (inactive).

In the case of `COc1cc(C(=O)N2CCc3ccccc32)cc(OC)c1OC`, the survival was 104% (inactive).

As to `COc1cc(CNC(=O)c2cnc3c(-c4cccc(C)c4)c(C)nn3c2C)cc(OC)c1OC`, the survival is 68% (inactive).

For the molecule `Cc1ccc(NC(=O)C(Cc2ccccc2)n2cccc2)cc1C` (stereo unspecified), the survival is 28% (active).

With `CCc1nnc(NC(=O)C(=O)c2cc(C)n(-c3ccccc3)c2C)s1`, the survival is 77% (inactive).

Consider `Cc1ccc2c(c1)NC(=O)c1cccnc1O2`, for which the survival is 94% (inactive).

As to `CCOc1ccc(NC(=O)c2ccc3c(SCC(=O)O)c4c(nc3c2)CCC4)cc1`, the survival was 90% (inactive).

In the case of `Cc1ccc2onc(CC(=O)Nc3ccc(C(C)C)cc3)c2c1`, the survival is 46% (active).

For the molecule `Cc1cn2c(=O)cc(COc3ccc(Cl)cc3)nc2s1`, the survival was 53% (inactive).

Turning to `COc1ccccc1CNC(=O)CCC(=O)N1CC(C)Sc2ccccc21` (stereo unspecified), the survival was 111% (inactive).

Turning to `Cc1cccc2nc(-c3cccc(NS(=O)(=O)c4ccccc4)c3)cn12`, the survival was 35% (active).

Regarding `CCCCSCCCNC(=O)c1cn(C)c2ccc(S(=O)(=O)N3CCCCCC3)cc2c1=O`, the survival was 63% (inactive).

With `Cc1ccc2nc(-c3c[nH]c4ccccc34)c(Nc3ccccc3C)n2c1`, the survival is 96% (inactive).

For `COc1ccc(-c2nc(Cn3c(SCc4ccc(C)cc4)nc4cccnc43)c(C)o2)cc1OC`, the survival is 113% (inactive).

With `CCS(=O)(=O)N1CCc2cc(C(=O)N3CCN(c4ccccc4)CC3)ccc21`, the survival is 69% (inactive).

For `CCCOc1ccc(C2c3c(-c4ccccc4O)n[nH]c3C(=O)N2Cc2ccncc2)cc1OCC` (stereo unspecified), the survival is 90% (inactive).

Turning to `COc1cccc(NC(=O)c2nn(-c3ccc(C)cc3)c(=O)n(C)c2=O)c1`, the survival is 124% (inactive).

`Cc1ccc2[nH]c(=O)c(CN(Cc3nnnn3CCc3ccccc3)C3CCCC3)cc2c1`: the survival was 91% (inactive).

As to `N=Nc1c(O)n(CC(=O)Nc2ccccc2)c2ccccc12`, the survival was 87% (inactive).

`Cc1ccc(C)c(CN2C(=O)C(=O)c3ccccc32)c1`: the survival is 92% (inactive).

For the molecule `Cc1c(Cl)cccc1-n1ncc(C(=O)Nc2ccc3c(c2)OCCO3)c1C1CCN(C(=O)OC(C)(C)C)CC1`, the survival was 102% (inactive).

With `COc1ccc(-c2noc(-c3cccnc3NCc3ccco3)n2)cc1`, the survival is 98% (inactive).

With `COc1ccc(OC(C)C(=O)NCc2nc(-c3cccc(C)c3)no2)cc1` (stereo unspecified), the survival was 61% (inactive).

`Cc1cc2nn(-c3ccc(F)cc3)nc2cc1NC(=O)c1cc(Cl)ccc1Cl`: the survival was 141% (inactive).

Regarding `Cc1nc2nc(SCC(=O)Nc3ccccc3Cl)nn2c(C)c1Cc1ccccc1`, the survival is 20% (active).

With `COc1ccccc1-n1c(=O)n(C)c2c(C(N)=O)nc(-c3cccc(OC)c3OC)nc21`, the survival was 83% (inactive).

On to `COc1ccc(-c2noc(-c3ccc(N4CCOCC4)c([N+](=O)[O-])c3)n2)cc1`, for which the survival was 46% (inactive).

In the case of `COCCOC(=O)c1c(C)oc2c1cc(NS(=O)(=O)c1ccc(Cl)c(C)c1)c1ccccc12`, the survival was 44% (active).

As to `CCc1ccc(NC(=O)N2CC=C(c3c[nH]c4ccccc34)CC2)cc1`, the survival was 39% (active).

As for `O=C(NCCn1cc(SCc2ccccc2)c2ccccc21)c1cccs1`, the survival was 54% (active).

In the case of `CCC(=O)Oc1ccc(/C=C(\C#N)c2nc3ccccc3[nH]2)cc1OC`, the survival is 47% (inactive).

`Cc1ccc(Cn2cccc2C2=NC(C)(C)CO2)cc1`: the survival was 45% (active).

Turning to `CCOc1ccc(C(=O)Nc2cccc(NC(=O)c3ccc(C(C)(C)C)cc3)c2)cc1Br`, the survival was 81% (inactive).

For the molecule `Cc1ccc(-c2noc(-c3ccccc3NC(=O)c3ccccc3)n2)cc1`, the survival was 69% (inactive).

`COc1ccc(Cl)cc1NC(=O)NCCc1c(C)nn(C)c1C`: the survival is -1% (active).

Regarding `COc1ccc(CCNC(=O)c2ccc3c(c2)sc2nc(-c4ccc(C)cc4)cn23)cc1OC`, the survival was 81% (inactive).

Turning to `COc1ccc(-c2nn(CC(=O)NC3CCCC3)c3c2cnc2ccc(F)cc23)cc1`, the survival is 46% (active).

On to `Cc1ccc(NC(=O)CN2C(=O)COc3ccc(S(=O)(=O)Nc4ccccc4)cc32)c(C)c1`, for which the survival was 54% (inactive).

With `CC(=O)Nc1nonc1-c1nnc(SCc2ccc(C)cc2)n1C`, the survival is 48% (inactive).

Turning to `Cc1ccc(C)c(CN2C(=O)c3ccccc3S(=O)(=O)c3ccc(C(=O)NCCc4ccc(Cl)cc4)cc32)c1`, the survival was 111% (inactive).

Consider `Cc1ccc(Cl)cc1N1CCN(C(=O)c2ccc3c(c2)N(Cc2ccc(F)cc2)CCS3)CC1`, for which the survival is 73% (inactive).

As to `CCc1ccccc1NC(=O)Cn1c(=O)ccc2cc(S(=O)(=O)N3CCC(C)CC3)ccc21`, the survival is 92% (inactive).

Take `Cc1csc(=Nc2ccccc2)n1-c1ccccc1`: the survival is 81% (inactive).

Consider `Cc1cc(C)cc(-n2cnc3cc(C(=O)NC4CCCCCC4)ccc32)c1`, for which the survival is 95% (inactive).

As for `CCOC(=O)c1cc(-c2ccccc2)n(-c2cccc(C(=O)Nc3ccc(F)c(F)c3)c2)c1C`, the survival was 87% (inactive).

On to `Cc1cc(C)c2c(c1)c(C)cc1nnc(SCC(=O)c3ccc(F)cc3)n12`, for which the survival was 63% (inactive).

As for `Cc1ccc(-n2nc3c(=O)n(C(C)C(=O)NCc4ccccc4C)nc(C)c3c2C)cc1` (stereo unspecified), the survival is 94% (inactive).

Consider `COc1ccc(CCNC(=O)CSC2=Nc3ccccc3C3=NC(CCC(=O)NCc4ccccc4)C(=O)N23)cc1OC` (stereo unspecified), for which the survival is 107% (inactive).

Consider `COc1ccc(C(=O)Nc2ccccc2-c2nc3ccccc3s2)c(OC)c1`, for which the survival is 102% (inactive).

For `CCc1ccc(NC(=O)Cn2c(=O)n(CCCCC(=O)NCCc3ccccc3)c(=O)c3ccccc32)cc1`, the survival was 84% (inactive).
